Results: PubChem BioAssay (NCI)
Where “and” joins values, the source holds several entries; their conditions need not be identical. Equal entries are not always repeated. This is part of a sample that, as a whole, favours compounds with a hit. Of some 83,000 tested, about 20% had one in any assay.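 Method: cells in 96-well plates; compound added at one concentration; 48 h incubation; percent growth measured; values under 10 scored active.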 Calls of active or inactive are those of the source.

Tests used:
Test in all cases: NCI-60 one-dose screen, 48 h (100 = growth as untreated, 0 = no growth, -100 = all killed)
Settings in all cases: 10 µM unless noted
T-47D breast = system: T-47D breast
BT-549 breast = system: BT-549 breast
MDA-MB-435 melanoma = system: MDA-MB-435 melanoma
SW-620 colon = system: SW-620 colon
MCF7 breast = system: MCF7 breast
HCT-116 colon = system: HCT-116 colon
HCC-2998 colon = system: HCC-2998 colon
KM12 colon = system: KM12 colon

SMILES	growth (T-47D breast)	growth (BT-549 breast)	growth (MDA-MB-435 melanoma)	growth (SW-620 colon)	growth (MCF7 breast)	growth (HCT-116 colon)	growth (HCC-2998 colon)	growth (KM12 colon)
Clc1nc(Oc2ccccc2)nc(-c2cn(-c3ccccc3)c3ccccc23)n1	89.8% (inactive)	96.9% (inactive)	38.2% (inactive)	12.4% (inactive)	88.5% (inactive)	58.5% (inactive)	74.4% (inactive)	89.6% (inactive)
OC(COc1cccc2ccccc12)CN1CCN(c2ccc(Cl)cc2)CC1 (centres undefined)	71.2% (inactive) and 96.1% (inactive)	85.4% (inactive) and 134% (inactive)	90.2% (inactive) and 94.6% (inactive)	71.7% (inactive) and 98.6% (inactive)	83.6% (inactive) and 89.7% (inactive)	60.2% (inactive) and 83.4% (inactive)	94.2% (inactive)	90% (inactive) and 113% (inactive)
COc1ccc(Cn2c(NCCN=C(N)N)nc(=O)n(Cc3ccc(F)cc3)c2=O)cc1	91.4% (inactive) and 87.7% (inactive)	86.9% (inactive) and 70.2% (inactive)	100% (inactive) and 109% (inactive)	101% (inactive) and 95.1% (inactive)	93.3% (inactive) and 93% (inactive)	88.7% (inactive) and 98.3% (inactive)	104% (inactive) and 102% (inactive)	114% (inactive) and 106% (inactive)
N#C/C(=C1C=C/C(=N/O)C(Br)=C/1)c1ccccc1	37.1% (inactive)	36.2% (inactive)	-64.5% (active)	12.7% (inactive)	18.2% (inactive)	-14.7% (active)	58.3% (inactive)	-32.6% (active)
O=C1OC2(c3ccccc31)c1ccc(O)c(O)c1Oc1c2ccc(O)c1O	106% (inactive) and 99.5% (inactive)	118% (inactive)	112% (inactive) and 130% (inactive)	105% (inactive) and 113% (inactive)	109% (inactive) and 105% (inactive)	110% (inactive) and 102% (inactive)	104% (inactive) and 109% (inactive)	104% (inactive) and 113% (inactive)
Nc1ccccc1SC1CC(=O)N(c2cccc3ccccc23)C1=O (centres undefined)	90.4% (inactive)	102% (inactive)	88.7% (inactive)	94.4% (inactive)	88.2% (inactive)	89.4% (inactive)	100% (inactive)	101% (inactive)
CC(=O)Nc1cc(S(=O)(=O)O)cc2cc(S(=O)(=O)O)c(N=Nc3ccccc3)c(O)c12	109% (inactive) and 85.9% (inactive)	107% (inactive) and 117% (inactive)	108% (inactive) and 112% (inactive)	104% (inactive) and 102% (inactive)	102% (inactive) and 91.9% (inactive)	93.2% (inactive) and 123% (inactive)	99.6% (inactive) and 99.1% (inactive)	107% (inactive) and 106% (inactive)
CC(=O)Nc1ccc2cc3ccc(NC(C)=O)cc3nc2c1	81.6% (inactive) and 69.9% (inactive)	106% (inactive) and 92.9% (inactive)	83.6% (inactive) and 92.6% (inactive)	90% (inactive) and 91.3% (inactive)	68.3% (inactive) and 85.1% (inactive)	92.3% (inactive) and 81.3% (inactive)	77.1% (inactive)	79.6% (inactive) and 89.5% (inactive)
Clc1ccc(NC(Nc2ccc(Cl)cc2)C(Cl)(Cl)Cl)cc1	67.7% (inactive) and 82.8% (inactive)	69.3% (inactive) and 85.8% (inactive)	62.9% (inactive) and 97.7% (inactive)	69% (inactive) and 98% (inactive)	88.9% (inactive) and 92.1% (inactive)	61.9% (inactive) and 85.4% (inactive)	80.6% (inactive) and 92.4% (inactive)	48.6% (inactive) and 84.9% (inactive)
CCC(O)c1ccccc1 (centres undefined)	106% (inactive) and 102% (inactive)	133% (inactive)	89.8% (inactive) and 107% (inactive)	109% (inactive) and 104% (inactive)	103% (inactive) and 95.6% (inactive)	86.7% (inactive) and 108% (inactive)	-87.7% (active)	116% (inactive) and 108% (inactive)
CCN(CC)CCOc1ccc(/C=N/Nc2nc3c([nH]2)c(=O)n(C)c(=O)n3C)cc1	89.7% (inactive) and 96.3% (inactive)	105% (inactive) and 96.1% (inactive)	104% (inactive) and 105% (inactive)	108% (inactive) and 104% (inactive)	81.5% (inactive) and 74.6% (inactive)	98.3% (inactive) and 103% (inactive)	102% (inactive) and 111% (inactive)	109% (inactive) and 106% (inactive)
CCCCCN(CCCCC)CC(O)c1cc2c(c3ccccc13)CCCC2 (centres undefined)	51.1% (inactive) and 54.1% (inactive)	88.8% (inactive) and 59.8% (inactive)	83.4% (inactive) and 69.8% (inactive)	28.9% (inactive) and 30.4% (inactive)	44.8% (inactive) and 23.5% (inactive)	20.2% (inactive) and 17.9% (inactive)	13.1% (inactive)	50.5% (inactive) and 35.3% (inactive)
COc1ccc(-c2ncnc3c2ncn3C/C=C/CCl)cc1	67.9% (inactive) and 92.5% (inactive)	53.8% (inactive) and 87.2% (inactive)	57.8% (inactive) and 81.6% (inactive)	61.1% (inactive) and 74.7% (inactive)	40.2% (inactive) and 55.6% (inactive)	46.6% (inactive) and 76.8% (inactive)	91.2% (inactive) and 95.4% (inactive)	85.4% (inactive) and 102% (inactive)
Cc1cc(N=Nc2ccc(C)c(N=Nc3cc(C)c(N)cc3N)c2)c(N)cc1N	77.5% (inactive) and 82.6% (inactive)	94.2% (inactive)	100% (inactive) and 12% (inactive)	94.8% (inactive) and 48.4% (inactive)	66.9% (inactive) and 19.4% (inactive)	84.3% (inactive) and 58.3% (inactive)	105% (inactive) and 91% (inactive)	90.6% (inactive) and 39.6% (inactive)
CN(C)c1ccc2nc3ccc(N)cc3[n+](-c3ccccc3)c2c1	-15.1% (active) and 0.414% (active)	27.5% (inactive)	4.97% (active) and -49.2% (active)	20.8% (inactive) and -13.9% (active)	3.88% (active) and -17.2% (active)	9.48% (active) and 5.93% (active)	14.6% (inactive) and 51.9% (inactive)	15.7% (inactive) and 24.2% (inactive)
CC1(c2ccc3ccccc3c2)CCC(=O)O1 (centres undefined)	103% (inactive)	104% (inactive)	106% (inactive)	108% (inactive)	106% (inactive)	111% (inactive)	109% (inactive)	106% (inactive)
O=C1CCN(Cc2ccccc2)C(=S)N1	113% (inactive) and 103% (inactive)	101% (inactive) and 117% (inactive)	108% (inactive) and 105% (inactive)	105% (inactive)	119% (inactive) and 86% (inactive)	103% (inactive) and 106% (inactive)	98.8% (inactive) and 99.9% (inactive)	104% (inactive) and 105% (inactive)
O=C(O)CN(CCN(CC(=O)O)CC(=O)O)CCN(CC(=O)O)CC(=O)O	9.23% (active) and 101% (inactive)	-10.9% (active) and 92.1% (inactive)	17.1% (inactive) and 101% (inactive)	10.5% (inactive) and 109% (inactive)	18% (inactive) and 85.5% (inactive) and 101% (inactive)	3.66% (active) and 91.9% (inactive) and 100% (inactive)	15.8% (inactive) and 105% (inactive) and 110% (inactive)	15.9% (inactive) and 112% (inactive) and 108% (inactive)
